This passage reports sensor-assay potency score (higher = more potent) results from the OligoGym collection.
Also: reference of the scale not given here.

In the assay the target is AGPAT6. Briefly: pooled miR-30 sensor sort-seq; sequence = guide strand. Conditions: shRNA.
TTGATCTCTTCTTCTAGTGAAG yielded a sensor-assay potency score (higher = more potent) of -1.1.

As for ATACTTGATAGCAACAGGGTAA, the sensor-assay potency score (higher = more potent) is -0.725.

TTCTAGTGAAGTGGGATCCTTT: the sensor-assay potency score (higher = more potent) was -0.0261.

On to AAGATGATCACATCGATCGGTG, for which the sensor-assay potency score (higher = more potent) is -0.372.

Turning to TTGAACATCATCACCGATGTAT, the sensor-assay potency score (higher = more potent) was found to be 0.749.

TATTGATGCAGGTTCCTTCTGG had a sensor-assay potency score (higher = more potent) of -0.00526.

Sequence TACTACTACCACTTCGACGAAT returned a sensor-assay potency score (higher = more potent) of -0.506.

The sequence TTCATCTGCCTCTCTAGTCATG yielded a sensor-assay potency score (higher = more potent) of -1.09.

For the sequence TAAGTGAACATGTTTACTCATG, the sensor-assay potency score (higher = more potent) is -1.14.

In turn, TTTTTGAACATCATCACCGATG had a sensor-assay potency score (higher = more potent) of -0.209.

In turn, TCTCTTTGATCTCTTCTTCTAG had a sensor-assay potency score (higher = more potent) of -0.219.

The sequence TCTTCTTCTAGTGAAGTGGGAT showed a sensor-assay potency score (higher = more potent) of -0.236.
